In PubChem BioAssay AID651602 (The Scripps Research Institute Molecular Screening Center, 2012):
Out of some 360,000 compounds screened, about 950 (0.26%) were called active. Cut-off read from the data, not from the text of the source: active = inhibition above about 11%; inactive = the rest. The full list was thinned out, with actives kept by preference.

Experiment: growth loss of phage-infected E. coli, primary screen, RecBCD inhibitor project, absorbance, with phage, HTS (AID 651602)
Details: at 11.9 µM, stronger effect = higher value

inhibition, active:
CN(C)[C@@H]1C(=O)C(C(N)=O)=C(O)[C@@]2(O)C(=O)C3=C(O)c4c(O)ccc(Cl)c4[C@@H](O)[C@H]3C[C@@H]12 102%
CCN1CCN(c2nc(Nc3cc(OC)ccc3OC)nc(Nc3cc(OC)ccc3OC)n2)CC1 99.1%
COc1ccc2c(c1)c(=Cc1ccc(N(C)C)cc1)c1cc(-c3ccccc3)[n+](C)n12 23.7%
Cc1cccc(NC(=O)c2ccc([N+](=O)[O-])o2)c1 14.2%
C=CCn1c(=O)c(C(=O)NCc2ccc3c(c2)OCO3)c(O)c2ccccc21 12.1%
O=C(CC(O)(C(F)(F)F)C(F)(F)F)Nc1ccc(Cl)c(Cl)c1 15.6%
CC(=O)NC(c1cccs1)c1cc(Br)c2cccnc2c1O (stereo not drawn) 18.8%
Oc1c(CN2CCN(c3ccc(F)cc3)CC2)cc(Cl)c2cccnc12 13%
O=C(CSc1ccc(-c2ccccn2)nn1)Nc1ccccc1 12.9%
Cc1ccc(/C=N/NC(=O)C2=NNC(c3ccccc3)(c3ccccc3)C2)c(O)c1 16.3%
O=C(NNC(=O)c1ccccc1O)c1ccccc1O 30%

inhibition, inactive:
CC(C)[C@H]1COCCS(=O)(=O)N1Cc1ccccc1-c1cccc2c1sc1ccccc12 2.16%
COC(=O)[C@]12C[C@H](CC(=O)NCc3ccc(C)o3)C(=O)N(CCC3=CCCCC3)C1=C[C@H](C(C)(C)C)O[C@@H]2C 1.32%
Cc1ccccc1C(=O)N[C@H](C(=O)N1CCC[C@H]1C(=O)NCc1ccccc1)C(C)C -1.25%
COc1cccc(CNC(=O)[C@H]2CCCN2C(=O)[C@H]2CCCN2C(=O)c2cc(F)cc(F)c2)c1 0.85%
C[C@H]1CN([C@@H](C)CO)C(=O)CCCn2nncc2CO[C@@H]1CN(C)C(=O)Nc1ccc(N2CCN(C)CC2)cc1 0.4%
C[C@@H]1CN([C@H](C)CO)C(=O)CCCn2cc(nn2)CO[C@H]1CN(C)C(=O)Nc1ccc(N2CCCCC2)cc1 1.36%
COc1ccc(OC)c(NC(=O)CCN2CCC(C)CC2)c1 -0.47%
COC(=O)c1ccc(CN2C(=O)[C@]3(OCCC=C[C@H]3C)c3c(Br)cccc32)cc1 1.58%
C[C@H](O)[C@@H]1C(=O)N2CCc3c([nH]c4c(-c5ccc6c(c5)OCO6)cccc34)[C@@H]2C[C@@H]1N(C)C(=O)c1ccco1 4.12%
Cc1ccc(N)cc1CN1CCN(c2ncc(Cc3ccccc3)cn2)CC1 1.25%
C=CCN=C1NC(c2cccc(C(F)(F)F)c2)C(C(=O)OC)=C(C)N1C (stereo not drawn) 2.4%
Cc1[nH]c2ccccc2c1CC(=O)Nc1ccc(Nc2cccnc2)c(-c2cccc(Cl)c2)c1 3.75%
CCOC(=O)/C=C/c1ccccc1O 4.3%
CCCCCCCCN1C(=O)[C@@H](CC(=O)NCc2ccccc2)C[C@@]2(C(=O)OC)C1=C[C@H](C(C)(C)C)O[C@@H]2C 1.01%
C=CC1=CCN(S(=O)(=O)C(C)(C)C)[C@@H]1CCO 1.03%
CC(C)CNc1cccc2c1S(=O)(=O)N[C@H](C)CO2 5.2%
COC(=O)[C@]12C[C@H](CC(=O)NCc3ccccc3)C(=O)N(CCC3=CCCCC3)C1=C[C@H](C(C)(C)C)O[C@@H]2C 1.16%
Cc1ccc(C)c(CN2CCC(CNC(=O)C3CCCN(c4ncnc5c4nc4n5CCCCC4)C3)CC2)c1 (stereo not drawn) 3.47%
COCc1cc(N2CCN(C(=O)OC(C)(C)C)C[C@@H]2C)ccc1N1CCN(Cc2ccccc2)[C@H](C)C1 -2.53%
O=C(NNC(=O)c1cc(S(=O)(=O)N2CCCCC2)ccc1Cl)c1ccccc1O 1.7%
CCOC(=O)N1CCN(C(=O)C[C@H]2C[C@@]3(C(=O)OC)C(=C[C@H](C4CCCC4)O[C@@H]3C)N(Cc3ccccc3)C2=O)CC1 -1.47%
COc1cccc(CNC(=O)[C@H]2CCCN2C(=O)[C@H]2CCCN2C(=O)c2ccc(F)cc2)c1 1.78%
O=C1Nc2ccccc2C1=NN=Cc1ccco1 -0.54%
CCCCCCCCN1C(=O)[C@@H](CC(=O)NCc2ccc(C)o2)C[C@@]2(C(=O)OC)C1=C[C@H](C(C)(C)C)O[C@@H]2C 4.26%
CC(C)(C)OC(=O)N/N=C/c1ccc(C(=O)O)cc1 1.87%
C[C@H](CO)N1C[C@H](C)[C@@H](CN(C)C(=O)Nc2ccccc2F)OCc2cn(nn2)CCCC1=O 0.72%
COC(=O)[C@]12C[C@H](CC(=O)NCc3cccc(C(F)(F)F)c3)C(=O)N(Cc3ccc4c(c3)OCO4)C1=C[C@H](COCc1ccccc1)O[C@@H]2C 2.25%
C#CCN([C@@H](C)C(=O)OCC)S(=O)(=O)c1ccc(Br)cc1F 1.36%
Cc1cccc(NS(=O)(=O)c2cccc(C(=O)NNC(=O)c3ccccc3O)c2)c1 5.15%
CC1CCN(C(=O)c2ncn3c2C(=O)N[C@@H](C)C3)CC1 0.88%
CCOC(=O)C1=C(CSc2nnnn2C)N(C)C(=O)NC1c1ccccc1 (stereo not drawn) 3.2%
O=C(Nc1ccc(C2CC2(Cl)Cl)cc1)c1cccc([N+](=O)[O-])c1 (stereo not drawn) 1.49%
O=C(c1ccccn1)c1ncc(C(F)(F)F)cc1Cl 2.12%
O/N=C1\CC2(Cc3nonc31)OCCO2 0.95%
Cc1ccc(NC(=O)CCC(=O)N/N=C/c2ccco2)c(C)c1 0%
COC(=O)C1=C(C)N(Cc2cccc(C(F)(F)F)c2)C(=NCc2cccc(C(F)(F)F)c2)NC1c1ccccc1C(F)(F)F (stereo not drawn) 9.37%
Nc1[nH]c(C(=O)c2ccc(Br)cc2)c(-c2ccc3c(c2)OCO3)c1C(=O)NCCc1c[nH]c2ccccc12 -1.27%
Cc1ccc(/C=N/NC(=O)C(NC(=O)c2ccccc2)c2n[nH]c(=O)c3ccccc23)cc1 (stereo not drawn) 1.99%
CC(=O)NN1C(=O)c2ccccc2NC1c1ccccc1 (stereo not drawn) -1.19%
CCCCNc1cccc2c1S(=O)(=O)N[C@@H](C)CO2 2%
O=[N+]([O-])c1cc([N+](=O)[O-])c2cccnc2c1O -2.95%
C[C@H]1[C@H](c2ccccc2)Oc2cc(Br)ccc2S(=O)(=O)N1Cc1cccc(F)c1 1.98%
